Assay outcomes from PubChem BioAssay.
In the library only some 12% were active in any assay of this set; here they are far more common.
MARV entry inh: qHTS for inhibitors of binding or entry into cells for Marburg Virus. Marburg virus pseudotyped entry inhibition, cell reporter. actives 1.8% (n = 300,000). Potency, µM (series often up to 37.8 µM), inactives show at the top dose activity change, negative = inhibition, hits mostly inhibitors; calls by dose curve; tested in HEK293 cells; further: potency means the concentration at half of the fitted maximal effect; on the % scale 0 is the no-effect control and ±100 the full control effect
Shiga inhibitor: A qHTS for Small Molecule Inhibitors of Shiga Toxin | Vero cells, Shiga toxin protein synthesis inhibition reporter | inhibition, % at 38.7 µM | actives 9.2% (n = 290,000) | AID 2315, 2010; in the data active means inhibition mostly above about 28%, no sharp cut-off; inactive means mostly below about 43%; further: 0% is about no effect
LASV entry inh: qHTS for Inhibitors of binding or entry into cells for Lassa Virus; Lassa virus pseudotype entry inhibition, cell reporter; actives 1.2% (n = 300,000); Potency, µM (titrated, usually from 37.9 µM), for the others: top-dose activity change, negative = inhibition, usual class: inhibitors; calls by dose curve; tested in HEK293 cells; further: potency means the concentration at half of the fitted maximal effect; on the % scale 0 is the no-effect control and ±100 the full control effect; nearly all actives have a fitted effect of over 50% in size
CHX counter-1: Cycloheximide Counterscreen for Small Molecule Inhibitors of Shiga Toxin. actives 12% (n = 300,000). max response, %. cell reporter, cycloheximide protein synthesis inhibition counterscreen. AID 2314, 2010; in the data active means max response mostly above about 13%, no sharp cut-off; inactive means mostly below about 14%; further: read at 38.3 µM for the half of the compounds with a filed dose; 0% is about no effect
CHX counter-2: Cycloheximide Counterscreen for Small Molecule Inhibitors of Shiga Toxin (Confirmatory) | shares compounds with Shiga inhibitor | Cycloheximide counterscreen, protein synthesis reporter, Shiga toxin assay | Potency, µM (titrated, usually from 38.3 µM), without a hit: at the top dose activity (activation), usual class: activators | actives 3% (n = 510) | AID 2318, 2010; calls by dose curve; further: potency means the concentration at half of the fitted maximal effect; 0% is about no effect
Numbers without * were called inactive; u = inconclusive; x = not tested or not shown; + = active, no number; [ ] = another dose, or the depositor's remark.

SMILES	MARV entry inh	Shiga inhibitor	LASV entry inh	CHX counter-1	CHX counter-2
CCN(CC)S(=O)(=O)c1ccc(C(=O)NCCc2ccccn2)cc1	15%	45*	u	11	3%
COc1ccc(N2CCN(C(=O)COc3ccc4ccccc4c3)CC2)cc1	15%	-5	-1%	-1	x
O=C(O)CSc1nnc(-c2ccc3c(c2)OCO3)o1	-8%	50	-17%	-2	x
COC(=O)c1c(NS(C)(=O)=O)sc2c1CCCC2	6%	28*	7%	-2	0%
CC[C@H](C)[C@H](NC(=O)[C@@H](NC(=O)[C@@H](NC(=O)[C@H](CCC(=O)O)NC(=O)[C@H](CCC(=O)O)NC(=O)[C@H](CCC(=O)O)NC(=O)[C@H](C)NC(=O)[C@@H](N)CC(C)C)C(C)C)C(C)C)C(=O)N[C@@H](CCCNC(=N)N)C(=O)N[C@@H](CO)C(=O)N[C@@H](C)C(=O)N[C@@H](CC(N)=O)C(=O)N[C@@H](Cc1ccccc1)C(=O)N[C@H](C(=O)N[C@@H](CC(=O)O)C(=O)N[C@@H](CC(N)=O)C(=O)O)[C@@H](C)O	x	-2	x	-2	x
CCOC(=O)CN1N=C(/C=C/c2ccccc2)CCC1=O	8%	x	2%	x	x
COCC1CCCN(C(=O)c2cc(COc3ccc(C(C)=O)cc3)on2)C1 (stereo not drawn)	4%	x	-25%	x	x
COc1ccccc1C(=O)OCc1c(F)cccc1Cl	16%	12	0%	-2	x
C=CCn1c(O)c(C2=c3ccccc3=NC2=O)c2ccccc21	u	-13	u	-12	x
O=C1NC(=Nc2ccc(O)cc2)S/C1=C\C=C\c1ccco1	x	47*	x	3	u
CCOc1ccc(NC(=O)CN2C(=O)c3ccccc3Sc3ccc(C(=O)OC)cc32)cc1	x	x	2%[46.1 µM]	x	x
COC(=O)c1ccc(NC(=O)Cc2ccc(F)cc2)cc1	u	151*	-18%[46.1 µM]	14	u
COc1cccc2c1OC1(C)CC2/C(=C(\C)O)C(=O)N1 (stereo not drawn)	2%	-22	-9%[14.3 µM]	-4	x
Cc1ccc(C)c(N2CCN(c3nc4ccccc4n4nnnc34)CC2)c1	u	x	22%[46.1 µM]	x	x
Cn1c(=O)c2c(nc(SCC(=O)Nc3ccc(OC(F)(F)F)cc3)n2Cc2cccc(C(F)(F)F)c2)n(C)c1=O	-1%[46.1 µM]	x	u	x	x
Cc1ccc(NC(=O)CSc2nc(=O)n(Cc3ccco3)c3c2CCC3)cc1F	x	x	5%[46.1 µM]	x	x
Cc1ccc(CSc2nnc(CCCCCNC(=O)OC(C)(C)C)o2)cc1	u	25*	-28%	-3	-1%
O=C(CSc1ccc(F)cc1)NCCSc1ccccc1	4%[46.1 µM]	54	-23%	16	x
O=C(Cc1c[nH]c2ccccc12)NCc1ccc(Cl)cc1	-8%	30*	20%	10	7%
Cc1ccc(CS(=O)(=O)CCC(=O)NCc2ccccc2Cl)cc1	x	-2	x	2	x
C=CCn1c(-c2ccc(OC)c(OC)c2)cs/c1=N\c1ccccn1	-14%	29*	1%	8	5%
CC(C)C(=O)SCCCCCCC(=O)Nc1nc(-c2ccccc2)cs1	x	16*	x	-1	1%
CC(=O)Nc1ccc(NC(=O)C(C)OC(=O)CNS(=O)(=O)/C=C/c2ccc(C)cc2)cc1 (stereo not drawn)	-2%	x	-1%	x	x
COc1ccc(N2CC(NC(=O)/C=C\c3ccccc3)CC2=O)cc1OC (stereo not drawn)	x	x	12%[46.1 µM]	x	x
CCCN1C(=O)c2[nH]nc(-c3ccc(OC)cc3)c2C1c1ccccn1 (stereo not drawn)	-15%[46.1 µM]	x	0%[46.1 µM]	x	x
SMILES	MARV entry inh	Shiga inhibitor	LASV entry inh	CHX counter-1	CHX counter-2
Cc1cccn2cc(CCNS(=O)(=O)c3ccc([N+](=O)[O-])cc3)nc12	2%	-17	-4%	-3	x
CCOC(=O)c1sc2ccccc2c1S(=O)(=O)Nc1ccc(N(C)C)cc1	x	x	-12%[46.1 µM]	x	x
CCC(=O)Nc1nnc(C)s1	-3%	15	8%	-3	x
CCOCCc1nn2c(=O)cc(COC(=O)c3ccc(NC(=O)C4CCCCC4)cc3)nc2s1	x	x	-7%[46.1 µM]	x	x
CSc1nc(C)c2cc(C)oc2n1	-17%	71*	7%	-3	-2%
Cc1ccc2c(N)[nH]nc2n1	-3%[46.1 µM]	82*	12%	11	-1%
CC(OC(=O)c1ccc2c(=O)n3c(nc2c1)CCC3)C(N)=O (stereo not drawn)	7%[46.1 µM]	51*	x	11	1%
O=C(Cc1ccccc1)Nc1ccc(NC(=O)c2cccs2)cc1	-1%	25	0%	15	x
COc1ccc(-c2nn(-c3ccccc3)cc2C(=O)N2CCOCC2)cc1	3%	18	-20%	-3	x
Cc1ccc(CNC(=O)Cc2ccc(Br)cc2)cc1	u	19	-2%	-3	x
CCN(CCNC(=O)C1CCN(Cc2nc(-c3cccc(Cl)c3)oc2C)CC1)c1ccccc1	u	105*	u	10	-2%
COc1ccccc1NC(=S)NNC(=O)c1cc(C)nn1C	u	-12	2%	-3	x
O=C(NCCc1c[nH]c2ccccc12)C(F)(F)F	-3%[46.1 µM]	43*	16%	10	-1%
O=C(CCS(=O)(=O)c1ccc(Cl)cc1)NCCc1c[nH]c2ccccc12	u	-1	3%[46.1 µM]	-2	x
Cc1cc(C)cc(NC(=O)C(OC(=O)c2ccc([N+](=O)[O-])o2)c2ccccc2)c1 (stereo not drawn)	-1%	30*	0%	-2	1%
Cc1ccc(CSC(Nc2ccc(F)cc2)=C(C#N)C#N)cc1	u	21*	13µM*	1	0%
Cc1noc(C)c1C(=O)Nc1ccc2c(c1)CCC2	14%	73*	43%[14.3 µM]	8	-2%
COCOc1c2c(c(OCOC)c3c(OCOC)cccc13)C(=NNS(C)(=O)=O)C1=C2CCCC1	1%[14.2 µM]	x	x	x	x
CC(=O)OC[C@H]1O[C@H](C#Cc2ccc(C)cc2C)C=C[C@H]1OC(C)=O	-2%[14.2 µM]	x	-33%[14.3 µM]	x	x
Cc1ccc(C(=O)OCc2nnc(-c3ccc(Br)cc3)o2)cc1	u	19	-3%[46.1 µM]	4	x
O=C(Cn1c(NCCO)nc2ccccc21)c1ccccc1	7%	+	0%	4	0%
O=S(=O)(c1ccsc1)N1CC=C(c2ccccc2)CC1	x	35*	x	2	u
Nc1nc(-c2nn(Cc3ccccc3F)c3ncccc23)ncc1C1CC1	x	28*	x	2	3%
Cc1oncc1-c1csc(-c2ccccc2Cl)n1	x	121*	x	9	u
C=CCc1ccc(OCCCCNC2CCCC2)c(OC)c1	u	-14	u	-4	x
SMILES	MARV entry inh	Shiga inhibitor	LASV entry inh	CHX counter-1	CHX counter-2
CCC(=O)N1CCN(c2ccc(NC(=O)c3ccc(Br)o3)cc2)CC1	39%	22*	0%	3	7%
COC(=O)c1cc2c(cc1NC(=O)c1c(C)nn(-c3ccc(C)cc3)c1-n1cccc1)OCO2	x	x	-11%[46.1 µM]	x	x
COc1ccc2nc3cc(Cl)ccc3c(NCCCN3CCN(CCCNc4c5ccc(Cl)cc5nc5ccc(OC)cc45)CC3)c2c1	x	34*	x	10	0%
Cc1ccc([N+](=O)[O-])cc1NC(=O)CSc1nncn1-c1ccccn1	6%[46.1 µM]	98*	-21%[46.1 µM]	-3	-2%
O=C(CCN1C(=O)c2cccc3cccc(c23)C1=O)NC1CCS(=O)(=O)C1 (stereo not drawn)	2%[46.1 µM]	75*	-1%	9	0%
CCc1nnc(NC(=O)CSc2nnc(C3CC3)n2C)s1	-6%	0	1%	-1	x
O=C(Nc1ccccc1C(=O)N/N=C/c1ccco1)c1ccc(F)cc1	-16%	14	11%	15	x
CC(=O)Nc1ccc2nc(-c3ccncc3)[nH]c2c1	-2%	30	-6%	10	x
